Bioassay records deposited in PubChem by National Center for Advancing Translational Sciences (NCATS).
Most compounds without a hit are left out; they make up all but 3.7% or so of the library.
ELG1 repair inh: qHTS screen for small molecules that inhibit ELG1-dependent DNA repair in human embryonic kidney (HEK293T) cells expressing luciferase-tagged ELG1 | HEK293T ELG1-luciferase reporter, luminescence, 16 h; DNA damage induced by 5-fluorouridine | Potency, µM (highest dose often 46.1 µM), for the others: at the top dose activity change, negative = inhibition, usual class: inhibitors | 2.3% of 330,000 active | AID 504467, 2011; also: % is scaled to controls: 0 for no effect and ±100 for the full control effect; nearly all actives have a fitted effect of over 55% in size
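5-Fluorouridine DNA damage + compound/DMSO, 2,000 cells/well, 16 h, 37 °C/5% CO2. ONE-Glo, 30 min RT, luminescence. Readout = decrease in reporter signal.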
Nrf2 block: Nrf2 qHTS screen for inhibitors | 2.1% of 360,000 active | A549 ARE-Fluc reporter, luciferase luminescence, 18-24 h | Potency, µM (doses to about 46 µM), without a hit: at the top dose activity change, negative = inhibition, hits mostly inhibitors; also: % is scaled to controls: 0 for no effect and ±100 for the full control effect; nearly all actives have a fitted effect of over 60% in size
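Nrf2 function is reported as luminescence of an ARE-controlled luciferase in A549 cells. Compounds were tested at several concentrations, and a CellTiter-Fluor read on the same wells flagged cytotoxicity.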
Nrf2 ARE act: qHTS of Nrf2 Activators; 0.31% of 410,000 active; AREc32 ARE-luciferase reporter (MCF7-derived line), luminescence, 24 h; Potency, µM (highest dose often 46.1 µM), without a hit: top-dose activation, hits mostly activators; AID 624171, 2012; also: % of control where 0% means no effect; nearly all actives have a fitted effect of over 65% in size
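Nrf2 activation is followed as ARE-luciferase induction in the AREc32 line after one day of compound treatment; luminescence is read with Steady-Glo.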
A549 tox-1: Nrf2 qHTS screen for inhibitors: counterscreen for cytotoxicity; Potency, µM (series often up to 46 µM), inactives show at the highest dose activity change, negative = cytotoxicity, most hits filed as inhibitors; 0.16% of 390,000 active; A549 ARE-Fluc cells, CellTiter-Fluor viability, 18-24 h; also: % is scaled to controls: 0 for no effect and ±100 for the full control effect
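Cytotoxicity counterscreen: CellTiter-Fluor fluorescence was measured in A549 ARE_Fluc cells after 18-24 h of compound exposure in a concentration series. The subsequent BugLite luminescent read reports ARE-luciferase activity.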
FLuc counter 3: Nrf2 qHTS screen for inhibitors: Purified Fluc Biochemical Counterscreen for Hit Validation | shares compounds with Nrf2 block | purified firefly luciferase, luminescence inhibition | Potency, µM (doses to about 57.5 µM), inactives show top-dose activity change, negative = inhibition, most hits filed as inhibitors | 4% of 1,400 active | AID 720522, 2013; also: % is scaled to controls: 0 for no effect and ±100 for the full control effect; nearly all actives have a fitted effect of over 65% in size
Target sequence (P08659 whole entry, looked up): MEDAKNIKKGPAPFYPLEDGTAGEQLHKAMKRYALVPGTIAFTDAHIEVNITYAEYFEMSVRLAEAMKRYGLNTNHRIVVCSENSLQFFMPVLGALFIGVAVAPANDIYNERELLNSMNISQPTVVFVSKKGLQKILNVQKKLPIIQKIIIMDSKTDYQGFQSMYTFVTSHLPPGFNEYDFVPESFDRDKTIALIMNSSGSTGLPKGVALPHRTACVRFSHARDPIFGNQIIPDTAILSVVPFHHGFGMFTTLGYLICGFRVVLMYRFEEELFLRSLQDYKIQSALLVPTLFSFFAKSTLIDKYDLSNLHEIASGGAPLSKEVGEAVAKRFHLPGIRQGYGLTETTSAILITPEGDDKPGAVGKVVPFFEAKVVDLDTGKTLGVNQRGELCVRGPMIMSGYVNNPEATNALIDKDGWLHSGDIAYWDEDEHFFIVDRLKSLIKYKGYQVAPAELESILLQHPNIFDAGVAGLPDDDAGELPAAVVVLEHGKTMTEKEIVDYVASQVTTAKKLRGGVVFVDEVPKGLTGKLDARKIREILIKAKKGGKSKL
A549 tox-2: Nrf2 qHTS screen for inhibitors: A549 ARE-Fluc Cytotoxicity Counterscreen for Hit Validation | shares compounds with Nrf2 block | A549 ARE-Fluc cells, cytotoxicity counterscreen | Potency, µM (series often up to 46.1 µM), without a hit: top-dose activity change, negative = cytotoxicity, hits mostly inhibitors | 2% of 1,400 active;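 also: cells exposed to compounds for 18 to 24 hours; % is scaled to controls: 0 for no effect and ±100 for the full control effect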
Nrf2 ARE inh: Nrf2 qHTS screen for inhibitors: Nrf2 A549 ARE-Fluc Confirmation Assay for Hit Validation; shares compounds with Nrf2 block; A549 ARE-firefly luciferase reporter, luminescence; Potency, µM (titrated, usually from 46.1 µM), for inactives: at the highest dose activity change, negative = inhibition, usual class: inhibitors; 74% of 1,400 active; also: % is scaled to controls: 0 for no effect and ±100 for the full control effect; nearly all actives have a fitted effect of over 65% in size
Active calls of the source: *. Calls follow the shape of the dose curve; as a rule, active = well fitted curve in the direction sought with a large enough effect; inconclusive = small, poorly fitted or top-dose-only effect, or another doubt; inactive = no such curve, though single readings can be large; an effect the other way counts as inactive or inconclusive. Potency is read from the fitted curve at half-maximal effect.

What do the screens show for `CCC(CC)C(=O)OCC(=O)C1(O)CCC2C3CCC4=CC(=O)CCC4(C)C3C(O)CC21C` (configuration not stated)?
Nrf2 block: 0.326µM*; Nrf2 ARE act: 0.5%; A549 tox-1: -5.2%; FLuc counter 3: 3.4%; A549 tox-2: -10.8%; Nrf2 ARE inh: 0.103µM*

What do the screens show for `COc1cc(CNCCSc2nnnn2C)cc(Br)c1OCc1ccccc1F`?
ELG1 repair inh: inconclusive; Nrf2 block: -7.7%; Nrf2 ARE act: -0.5%; A549 tox-1: 0.9%

How did CCN1CCN(C(=S)c2ccc(-c3ccccc3)cc2)CC1 do in these assays?
ELG1 repair inh: inconclusive; Nrf2 block: 5.17µM*; Nrf2 ARE act: -1.7%; A549 tox-1: -1.0%; FLuc counter 3: inconclusive; A549 tox-2: -1.5%; Nrf2 ARE inh: 6.51µM*

What do the screens show for `CCOC(=O)N1CCc2c(sc(NC(=O)c3ccc(S(=O)(=O)N4CCCC4)cc3)c2C#N)C1`?
ELG1 repair inh: 16.4µM*; Nrf2 block: 7.31µM*; Nrf2 ARE act: 0.9%; A549 tox-1: -28.0%; FLuc counter 3: -28.1%; A549 tox-2: -29.3%; Nrf2 ARE inh: 7.31µM*

Results for O=C(Oc1ccc(N(Cc2cccs2)C2=NS(=O)(=O)c3ccccc32)cc1)c1ccccc1Cl ?
ELG1 repair inh: -26.6%; Nrf2 block: 1.03µM*; Nrf2 ARE act: -0.6%; A549 tox-1: -5.1%; FLuc counter 3: -2.2%; A549 tox-2: -1.3%; Nrf2 ARE inh: 3.66µM*

How did Cc1ccc(C(=O)CSc2nnc(COc3ccc(C#N)cc3)n2-c2ccccc2)cc1 do in these assays?
ELG1 repair inh: 1.6%; Nrf2 block: -16.4%; Nrf2 ARE act: 0.0%; A549 tox-1: -15.8%

How did CSc1ccc(NC(=O)C2(C)CCN2C(=O)Cc2ccc(C(C)(C)C)cc2)cc1 (configuration not stated) do in these assays?
Nrf2 ARE act: 3.9%

Results for CC(=O)N1c2ccc(S(=O)(=O)N3CCC(C(=O)Nc4cccc(Cl)c4C)CC3)cc2CC1C (configuration not stated) ?
Nrf2 block: inconclusive; Nrf2 ARE act: 0.0%; A549 tox-1: -1.1%

How did CCCCCCCn1ccc(=N)cc1 do in these assays?
ELG1 repair inh: inconclusive; Nrf2 block: 2.91µM*; Nrf2 ARE act: 0.1%; A549 tox-1: -19.5%; FLuc counter 3: 2.4%; A549 tox-2: -13.1%; Nrf2 ARE inh: 6.51µM*

How did COc1ccc(/C=N\NC(=O)c2ccc([N+](=O)[O-])c(C)c2)cc1COc1ccccc1C(N)=O do in these assays?
ELG1 repair inh: inconclusive; Nrf2 block: 1.8%; Nrf2 ARE act: 4.3%; A549 tox-1: 7.5%

How did Cc1cc(C(=O)COC(=O)c2ccc(N)c([N+](=O)[O-])c2)c(C)n1-c1ccc2c(c1)OCO2 do in these assays?
ELG1 repair inh: 14.9%; Nrf2 block: 5.8µM*; Nrf2 ARE act: 6.0%; A549 tox-1: -11.5%; FLuc counter 3: -6.3%; A549 tox-2: -3.6%; Nrf2 ARE inh: inconclusive

What do the screens show for `CN(C1CCCCC1)S(=O)(=O)c1ccc2c(c1)c(=O)c(C(=O)NCCc1ccc(Cl)cc1)cn2C`?
Nrf2 block: 14.0%; Nrf2 ARE act: -0.8%; A549 tox-1: 0.4%

How did CC1(C)CC(N2CCCCC2)=CC(=[N+]2CCCCC2)C1 do in these assays?
ELG1 repair inh: inconclusive; Nrf2 block: 2.31µM*; Nrf2 ARE act: -0.3%; A549 tox-1: -21.3%; FLuc counter 3: 2.5%; A549 tox-2: -13.3%; Nrf2 ARE inh: 9.2µM*

What do the screens show for `CC1CCCCN1S(=O)(=O)c1ccc(C(=O)Nc2nnc(-c3ccccc3Cl)o2)cc1` (configuration not stated)?
ELG1 repair inh: inconclusive; Nrf2 block: 5.17µM*; Nrf2 ARE act: -0.1%; A549 tox-1: inconclusive; FLuc counter 3: -2.4%; A549 tox-2: inconclusive; Nrf2 ARE inh: 6.51µM*

What do the screens show for `CC(=O)c1cccc(NC(=O)c2cc(-c3ccco3)nc3ccccc23)c1`?
ELG1 repair inh: inconclusive; Nrf2 block: 4.3%; Nrf2 ARE act: 20.6%; A549 tox-1: 1.2%
